What was measured:
Assay in all cases: DAPPL (digital affinity profiling via proximity ligation, sequencing); 10 mM Tris-HCl pH 7.5, 50 mM NaCl, 1 mM DTT, 4% glycerol, room temperature, 30 min; GST-TFs on glutathione beads, 16-mer random dsDNA library, 0.1% formaldehyde crosslink after washing; high values mean tight binding
[1] = target: T1, FEV (Homo sapiens, UniProt Q99581 1-238); conditions: protein: recombinant; tags: N-terminal GST; dsDNA, one strand shown
T1 sequence: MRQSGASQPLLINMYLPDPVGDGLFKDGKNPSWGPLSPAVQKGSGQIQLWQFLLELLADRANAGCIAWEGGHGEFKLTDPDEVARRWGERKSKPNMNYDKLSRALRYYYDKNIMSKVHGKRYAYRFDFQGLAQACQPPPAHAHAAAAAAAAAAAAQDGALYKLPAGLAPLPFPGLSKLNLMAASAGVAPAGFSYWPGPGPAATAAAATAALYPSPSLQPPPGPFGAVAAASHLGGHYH
Procedure, shortened: (§1)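 Sequencing on an Illumina NextSeq500 followed washing, crosslinking with 0.1% formaldehyde, proximity ligation (BsaI/T4 ligase, 1 h, 37 °C) and PCR amplification of pools that had been incubated for 30 min at room temperature with 200 nmole of a random double-stranded 16-mer DNA library in Tris/NaCl/DTT/glycerol buffer. Each pool held DNA-barcoded human transcription factors, expressed in yeast as GST fusions and captured on glutathione beads, plus a tag-only sample. Binding signal is a hexamer's read frequency for a factor divided by its frequency in the tag-only sample.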

[2] = target: ETV5 (Homo sapiens, UniProt P41161 1-510); conditions: protein: recombinant; tags: N-terminal GST; dsDNA, one strand shown
Sequence of ETV5 (P41161 whole entry): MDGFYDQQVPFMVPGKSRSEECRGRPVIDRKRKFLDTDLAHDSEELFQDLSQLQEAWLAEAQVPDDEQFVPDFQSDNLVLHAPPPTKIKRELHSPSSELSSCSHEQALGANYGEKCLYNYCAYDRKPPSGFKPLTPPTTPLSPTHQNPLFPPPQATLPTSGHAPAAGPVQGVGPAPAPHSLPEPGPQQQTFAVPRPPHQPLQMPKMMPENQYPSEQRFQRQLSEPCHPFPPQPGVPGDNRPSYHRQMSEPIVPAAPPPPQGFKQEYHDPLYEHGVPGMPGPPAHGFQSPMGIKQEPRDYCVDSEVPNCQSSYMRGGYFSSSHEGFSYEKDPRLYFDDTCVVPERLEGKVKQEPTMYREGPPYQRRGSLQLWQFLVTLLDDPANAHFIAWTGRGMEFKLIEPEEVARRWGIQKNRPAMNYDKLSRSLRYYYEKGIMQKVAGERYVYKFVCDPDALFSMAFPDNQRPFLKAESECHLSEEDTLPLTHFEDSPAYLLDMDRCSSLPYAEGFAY
Procedure, shortened: as §1

[3] = target: HSF1 (Homo sapiens, UniProt Q00613 1-529); conditions: protein: recombinant; tags: N-terminal GST; chain copies: 3; dsDNA, one strand shown
Sequence of HSF1 (Q00613 whole entry): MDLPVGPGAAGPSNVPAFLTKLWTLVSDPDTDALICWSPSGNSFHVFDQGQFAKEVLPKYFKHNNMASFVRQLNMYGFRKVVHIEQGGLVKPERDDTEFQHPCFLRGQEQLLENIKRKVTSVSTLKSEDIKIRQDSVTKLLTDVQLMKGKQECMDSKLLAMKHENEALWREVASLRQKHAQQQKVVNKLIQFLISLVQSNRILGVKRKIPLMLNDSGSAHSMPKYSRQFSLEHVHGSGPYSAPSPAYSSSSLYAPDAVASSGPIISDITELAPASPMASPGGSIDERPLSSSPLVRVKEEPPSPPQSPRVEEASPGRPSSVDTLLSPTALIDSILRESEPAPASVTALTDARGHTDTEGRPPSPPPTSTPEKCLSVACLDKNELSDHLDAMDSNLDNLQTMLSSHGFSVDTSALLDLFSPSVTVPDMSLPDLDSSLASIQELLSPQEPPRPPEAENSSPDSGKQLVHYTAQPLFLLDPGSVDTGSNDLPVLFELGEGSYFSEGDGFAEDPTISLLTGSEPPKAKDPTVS
Procedure, shortened: as §1

[4] = target: ELF4 (Homo sapiens, UniProt Q99607 1-663); conditions: protein: recombinant; tags: N-terminal GST; dsDNA, one strand shown
Sequence of ELF4 (Q99607 whole entry): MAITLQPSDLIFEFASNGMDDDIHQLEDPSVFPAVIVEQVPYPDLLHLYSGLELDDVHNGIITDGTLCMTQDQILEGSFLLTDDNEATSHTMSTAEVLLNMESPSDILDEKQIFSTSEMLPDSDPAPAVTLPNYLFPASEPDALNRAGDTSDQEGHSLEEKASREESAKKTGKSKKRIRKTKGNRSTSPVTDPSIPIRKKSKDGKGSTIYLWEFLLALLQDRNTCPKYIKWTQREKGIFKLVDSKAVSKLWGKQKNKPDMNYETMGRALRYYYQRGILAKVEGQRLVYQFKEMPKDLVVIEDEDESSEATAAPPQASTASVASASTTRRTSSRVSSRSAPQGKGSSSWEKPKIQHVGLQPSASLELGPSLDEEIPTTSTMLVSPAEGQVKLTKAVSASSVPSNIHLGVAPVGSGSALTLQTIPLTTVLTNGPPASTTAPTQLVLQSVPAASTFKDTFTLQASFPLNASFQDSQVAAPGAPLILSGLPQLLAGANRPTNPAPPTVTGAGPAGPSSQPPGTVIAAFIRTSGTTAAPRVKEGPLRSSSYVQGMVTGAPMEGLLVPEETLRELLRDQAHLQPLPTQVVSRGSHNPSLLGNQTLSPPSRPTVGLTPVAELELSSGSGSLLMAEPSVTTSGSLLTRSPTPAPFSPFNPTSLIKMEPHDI
Procedure, shortened: as §1

[5] = target: T2, ETV2 (Homo sapiens, UniProt O00321 1-342); conditions: protein: recombinant; tags: N-terminal GST; dsDNA, one strand shown
T2 sequence: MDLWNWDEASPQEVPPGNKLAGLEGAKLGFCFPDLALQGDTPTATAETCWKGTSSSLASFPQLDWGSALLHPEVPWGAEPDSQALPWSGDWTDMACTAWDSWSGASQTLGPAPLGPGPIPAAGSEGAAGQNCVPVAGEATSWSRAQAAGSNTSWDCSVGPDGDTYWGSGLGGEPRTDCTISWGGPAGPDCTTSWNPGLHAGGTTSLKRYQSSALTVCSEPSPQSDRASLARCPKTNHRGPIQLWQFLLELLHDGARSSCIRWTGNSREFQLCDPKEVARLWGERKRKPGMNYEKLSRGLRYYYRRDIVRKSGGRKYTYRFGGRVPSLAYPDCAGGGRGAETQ
Procedure, shortened: as §1

[6] = target: CRX (Homo sapiens, UniProt O43186 1-299); conditions: protein: recombinant; tags: N-terminal GST; dsDNA, one strand shown
Sequence of CRX (O43186 whole entry): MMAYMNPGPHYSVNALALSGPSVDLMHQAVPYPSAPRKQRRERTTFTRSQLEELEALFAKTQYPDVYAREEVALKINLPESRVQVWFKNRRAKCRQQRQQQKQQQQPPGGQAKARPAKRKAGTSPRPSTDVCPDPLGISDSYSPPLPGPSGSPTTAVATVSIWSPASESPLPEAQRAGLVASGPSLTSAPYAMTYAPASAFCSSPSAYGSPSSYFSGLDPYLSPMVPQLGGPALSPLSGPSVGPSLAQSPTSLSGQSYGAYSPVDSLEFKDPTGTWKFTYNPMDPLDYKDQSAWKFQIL
Procedure, shortened: as §1

[7] = target: ETV1 (Homo sapiens, UniProt P50549 1-477); conditions: protein: recombinant; tags: N-terminal GST; dsDNA, one strand shown
Sequence of ETV1 (P50549 whole entry): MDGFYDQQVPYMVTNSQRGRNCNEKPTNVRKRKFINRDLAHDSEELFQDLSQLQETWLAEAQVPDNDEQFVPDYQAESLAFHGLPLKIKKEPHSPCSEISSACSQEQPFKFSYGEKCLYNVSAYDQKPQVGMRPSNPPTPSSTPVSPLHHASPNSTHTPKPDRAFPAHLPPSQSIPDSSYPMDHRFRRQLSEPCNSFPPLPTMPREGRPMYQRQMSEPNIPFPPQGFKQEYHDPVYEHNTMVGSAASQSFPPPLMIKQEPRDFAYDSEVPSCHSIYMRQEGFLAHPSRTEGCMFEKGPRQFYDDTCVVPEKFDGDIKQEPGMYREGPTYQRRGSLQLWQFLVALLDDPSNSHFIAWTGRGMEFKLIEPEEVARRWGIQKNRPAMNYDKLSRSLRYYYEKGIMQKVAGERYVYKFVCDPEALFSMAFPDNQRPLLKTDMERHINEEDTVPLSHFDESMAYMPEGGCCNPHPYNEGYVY
Procedure, shortened: as §1

[8] = target: T3, ERF (Homo sapiens, UniProt P50548 1-548); conditions: protein: recombinant; tags: N-terminal GST; dsDNA, one strand shown
T3 sequence: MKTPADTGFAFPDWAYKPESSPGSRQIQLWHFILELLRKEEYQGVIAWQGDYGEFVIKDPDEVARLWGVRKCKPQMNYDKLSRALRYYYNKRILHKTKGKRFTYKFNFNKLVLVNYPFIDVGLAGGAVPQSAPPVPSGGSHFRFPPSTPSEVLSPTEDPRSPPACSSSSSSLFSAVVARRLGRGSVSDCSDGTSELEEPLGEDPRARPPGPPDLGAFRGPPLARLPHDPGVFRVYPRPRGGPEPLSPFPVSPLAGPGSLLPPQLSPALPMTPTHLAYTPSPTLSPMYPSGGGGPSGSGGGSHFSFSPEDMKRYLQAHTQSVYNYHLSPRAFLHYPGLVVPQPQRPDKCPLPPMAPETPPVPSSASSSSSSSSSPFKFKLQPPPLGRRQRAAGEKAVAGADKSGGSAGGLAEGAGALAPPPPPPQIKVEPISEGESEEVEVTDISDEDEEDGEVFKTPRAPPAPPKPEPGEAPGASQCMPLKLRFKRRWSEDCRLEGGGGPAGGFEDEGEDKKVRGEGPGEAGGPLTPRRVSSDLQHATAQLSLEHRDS
Procedure, shortened: as §1

[9] = target: T4, ETV3L (Homo sapiens, UniProt Q6ZN32 1-361); conditions: protein: recombinant; tags: N-terminal GST; dsDNA, one strand shown
T4 sequence: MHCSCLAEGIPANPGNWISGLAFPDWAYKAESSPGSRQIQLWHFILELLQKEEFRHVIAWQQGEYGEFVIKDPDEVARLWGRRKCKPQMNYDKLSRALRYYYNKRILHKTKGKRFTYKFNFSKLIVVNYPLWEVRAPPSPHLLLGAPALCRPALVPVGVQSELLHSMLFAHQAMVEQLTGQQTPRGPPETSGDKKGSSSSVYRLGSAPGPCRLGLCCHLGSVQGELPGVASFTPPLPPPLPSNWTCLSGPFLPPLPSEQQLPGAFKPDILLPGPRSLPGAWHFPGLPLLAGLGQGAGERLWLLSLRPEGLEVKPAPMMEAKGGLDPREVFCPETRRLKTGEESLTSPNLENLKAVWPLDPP
Procedure, shortened: as §1

[10] = target: T5, ETS2 (Homo sapiens, UniProt P15036 1-469); conditions: protein: recombinant; tags: N-terminal GST; dsDNA, one strand shown
T5 sequence: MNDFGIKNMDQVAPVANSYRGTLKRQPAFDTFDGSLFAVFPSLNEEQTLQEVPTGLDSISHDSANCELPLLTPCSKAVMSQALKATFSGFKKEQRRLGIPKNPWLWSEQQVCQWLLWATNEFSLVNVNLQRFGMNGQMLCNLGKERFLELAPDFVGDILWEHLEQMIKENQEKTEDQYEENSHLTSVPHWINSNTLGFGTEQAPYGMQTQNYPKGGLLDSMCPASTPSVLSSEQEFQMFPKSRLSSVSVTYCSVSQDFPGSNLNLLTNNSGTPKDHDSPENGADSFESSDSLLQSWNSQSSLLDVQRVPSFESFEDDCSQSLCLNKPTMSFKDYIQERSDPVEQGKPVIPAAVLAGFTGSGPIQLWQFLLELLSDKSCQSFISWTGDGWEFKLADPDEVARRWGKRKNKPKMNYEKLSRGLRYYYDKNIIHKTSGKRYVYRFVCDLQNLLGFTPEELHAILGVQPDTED
Procedure, shortened: as §1

[11] = target: T6, SPDEF (Homo sapiens, UniProt O95238 1-335); conditions: protein: recombinant; tags: N-terminal GST; dsDNA, one strand shown
T6 sequence: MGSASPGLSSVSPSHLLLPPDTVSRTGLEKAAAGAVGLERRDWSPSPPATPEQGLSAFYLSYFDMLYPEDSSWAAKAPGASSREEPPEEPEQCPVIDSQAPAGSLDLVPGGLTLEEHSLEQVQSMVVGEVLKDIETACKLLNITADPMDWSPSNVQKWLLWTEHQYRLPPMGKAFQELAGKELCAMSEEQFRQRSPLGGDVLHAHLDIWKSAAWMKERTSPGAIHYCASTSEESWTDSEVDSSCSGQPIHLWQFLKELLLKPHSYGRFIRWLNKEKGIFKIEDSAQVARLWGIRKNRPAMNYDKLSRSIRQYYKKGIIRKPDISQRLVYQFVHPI
Procedure, shortened: as §1

[12] = target: T7, ETV7 (Homo sapiens, UniProt Q9Y603 1-341); conditions: protein: recombinant; tags: N-terminal GST; dsDNA, one strand shown
T7 sequence: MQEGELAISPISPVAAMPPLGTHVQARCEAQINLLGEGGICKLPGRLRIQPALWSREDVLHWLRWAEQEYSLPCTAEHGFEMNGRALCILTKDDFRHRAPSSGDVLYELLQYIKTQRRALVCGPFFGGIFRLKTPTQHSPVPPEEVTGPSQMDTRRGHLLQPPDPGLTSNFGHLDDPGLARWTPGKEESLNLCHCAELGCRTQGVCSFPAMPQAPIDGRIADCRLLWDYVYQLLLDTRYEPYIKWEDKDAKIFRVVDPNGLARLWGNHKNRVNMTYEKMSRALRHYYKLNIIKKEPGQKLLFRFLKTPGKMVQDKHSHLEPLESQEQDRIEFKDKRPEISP
Procedure, shortened: as §1

[13] = target: T8, ELF5 (Homo sapiens, UniProt Q9UKW6-2 1-255); conditions: protein: recombinant; tags: N-terminal GST; dsDNA, one strand shown
T8 sequence: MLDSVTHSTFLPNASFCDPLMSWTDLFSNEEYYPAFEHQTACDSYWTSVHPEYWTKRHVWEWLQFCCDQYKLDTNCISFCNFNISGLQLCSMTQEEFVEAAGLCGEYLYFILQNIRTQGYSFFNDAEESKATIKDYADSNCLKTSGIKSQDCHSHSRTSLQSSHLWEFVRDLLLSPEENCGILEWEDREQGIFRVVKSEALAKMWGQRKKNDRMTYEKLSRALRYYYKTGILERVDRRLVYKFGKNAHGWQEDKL
Procedure, shortened: as §1

[14] = target: T9, ETV3 (Homo sapiens, UniProt P41162-2 1-143); conditions: protein: recombinant; tags: N-terminal GST; dsDNA, one strand shown
T9 sequence: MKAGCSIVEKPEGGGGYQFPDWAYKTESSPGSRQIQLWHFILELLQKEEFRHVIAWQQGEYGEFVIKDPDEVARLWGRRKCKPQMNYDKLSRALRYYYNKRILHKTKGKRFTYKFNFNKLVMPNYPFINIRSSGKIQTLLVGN
Procedure, shortened: as §1

[15] = target: ETV6 (Homo sapiens, UniProt P41212 1-452); conditions: protein: recombinant; tags: N-terminal GST; dsDNA, one strand shown
Sequence of ETV6 (P41212 whole entry): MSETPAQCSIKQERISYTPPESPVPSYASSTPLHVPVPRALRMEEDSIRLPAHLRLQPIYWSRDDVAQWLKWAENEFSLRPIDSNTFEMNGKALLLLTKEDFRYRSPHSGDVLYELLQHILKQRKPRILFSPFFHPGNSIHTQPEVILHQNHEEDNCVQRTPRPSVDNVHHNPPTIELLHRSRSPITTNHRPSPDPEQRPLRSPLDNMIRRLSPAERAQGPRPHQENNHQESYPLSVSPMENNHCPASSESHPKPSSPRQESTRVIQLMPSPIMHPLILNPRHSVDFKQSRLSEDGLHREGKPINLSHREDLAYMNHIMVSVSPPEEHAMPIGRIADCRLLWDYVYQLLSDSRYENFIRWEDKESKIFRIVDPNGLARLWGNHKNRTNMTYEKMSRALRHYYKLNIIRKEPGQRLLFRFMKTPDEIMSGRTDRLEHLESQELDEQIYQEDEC
Procedure, shortened: as §1

[16] = target: T10, ELF3 (Homo sapiens, UniProt P78545 1-371); conditions: protein: recombinant; tags: N-terminal GST; dsDNA, one strand shown
T10 sequence: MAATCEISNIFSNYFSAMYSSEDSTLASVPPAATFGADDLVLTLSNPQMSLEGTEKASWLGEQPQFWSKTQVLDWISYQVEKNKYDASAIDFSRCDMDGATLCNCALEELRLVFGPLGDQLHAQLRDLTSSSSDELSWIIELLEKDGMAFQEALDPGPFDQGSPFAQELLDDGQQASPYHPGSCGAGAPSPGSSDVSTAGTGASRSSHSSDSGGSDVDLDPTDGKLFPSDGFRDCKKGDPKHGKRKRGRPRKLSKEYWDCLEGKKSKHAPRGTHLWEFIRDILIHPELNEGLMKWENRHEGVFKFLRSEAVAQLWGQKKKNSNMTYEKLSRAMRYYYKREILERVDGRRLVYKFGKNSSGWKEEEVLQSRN
Procedure, shortened: as §1

[17] = target: T11, ELK4 (Homo sapiens, UniProt P28324-2 1-405); conditions: protein: recombinant; tags: N-terminal GST; dsDNA, one strand shown
T11 sequence: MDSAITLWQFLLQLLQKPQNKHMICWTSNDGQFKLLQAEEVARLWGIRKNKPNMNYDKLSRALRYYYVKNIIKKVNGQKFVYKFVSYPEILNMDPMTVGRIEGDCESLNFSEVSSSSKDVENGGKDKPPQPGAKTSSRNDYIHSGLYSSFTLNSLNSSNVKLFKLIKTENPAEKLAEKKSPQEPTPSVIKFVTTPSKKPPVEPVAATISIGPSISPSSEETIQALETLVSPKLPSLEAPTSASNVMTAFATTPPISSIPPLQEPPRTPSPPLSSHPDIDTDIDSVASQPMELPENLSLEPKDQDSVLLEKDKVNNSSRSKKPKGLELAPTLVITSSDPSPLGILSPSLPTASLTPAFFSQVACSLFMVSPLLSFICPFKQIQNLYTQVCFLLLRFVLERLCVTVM
Procedure, shortened: as §1

Sequence	binding signal [1]	binding signal [2]	binding signal [3]	binding signal [4]	binding signal [5]	binding signal [6]	binding signal [7]	binding signal [8]	binding signal [9]	binding signal [10]	binding signal [11]	binding signal [12]	binding signal [13]	binding signal [14]	binding signal [15]	binding signal [16]	binding signal [17]
TAGATC	1.06 fold enrichment (6-mer frequency, TF over GST control)	1.06 fold enrichment (6-mer frequency, TF over GST control)	1.49 fold enrichment (6-mer frequency, TF over GST control)	1.13 fold enrichment (6-mer frequency, TF over GST control)	1.2 fold enrichment (6-mer frequency, TF over GST control)	1.51 fold enrichment (6-mer frequency, TF over GST control)	1.04 fold enrichment (6-mer frequency, TF over GST control)	1.18 fold enrichment (6-mer frequency, TF over GST control)	1.13 fold enrichment (6-mer frequency, TF over GST control)	1.13 fold enrichment (6-mer frequency, TF over GST control)	1.43 fold enrichment (6-mer frequency, TF over GST control)	1.06 fold enrichment (6-mer frequency, TF over GST control)	1.02 fold enrichment (6-mer frequency, TF over GST control)	1.09 fold enrichment (6-mer frequency, TF over GST control)	1.02 fold enrichment (6-mer frequency, TF over GST control)		
CATAAA	1 fold enrichment (6-mer frequency, TF over GST control)	1.03 fold enrichment (6-mer frequency, TF over GST control)	1.07 fold enrichment (6-mer frequency, TF over GST control)	1.06 fold enrichment (6-mer frequency, TF over GST control)		1.11 fold enrichment (6-mer frequency, TF over GST control)	1.03 fold enrichment (6-mer frequency, TF over GST control)		1.06 fold enrichment (6-mer frequency, TF over GST control)							1.08 fold enrichment (6-mer frequency, TF over GST control)	
CGATCG	1.03 fold enrichment (6-mer frequency, TF over GST control)	1.03 fold enrichment (6-mer frequency, TF over GST control)	1.09 fold enrichment (6-mer frequency, TF over GST control)	1.04 fold enrichment (6-mer frequency, TF over GST control)	1.12 fold enrichment (6-mer frequency, TF over GST control)		1.03 fold enrichment (6-mer frequency, TF over GST control)	1.04 fold enrichment (6-mer frequency, TF over GST control)	1.03 fold enrichment (6-mer frequency, TF over GST control)	1.04 fold enrichment (6-mer frequency, TF over GST control)	1.1 fold enrichment (6-mer frequency, TF over GST control)	1 fold enrichment (6-mer frequency, TF over GST control)		1.09 fold enrichment (6-mer frequency, TF over GST control)	1.03 fold enrichment (6-mer frequency, TF over GST control)	1.08 fold enrichment (6-mer frequency, TF over GST control)	1.13 fold enrichment (6-mer frequency, TF over GST control)

Source: publication PMC7862700, “An all-to-all approach to the identification of sequence-specific readers for epigenetic DNA modifications on cytosine”
